Measured values reported in PubChem BioAssay.
Calls of active or inactive are those of the source.

Experiments:
[1] = system: PRMT1 (protein arginine N-methyltransferase 1); assay: PRMT1 binders on small-molecule microarrays, primary screen, biochemical, small-molecule microarray, 635 nm fluorescence (AID 1088); details: small-molecule microarray binding, higher = more signal;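 further: binding of Prmt1 protein to compounds spotted on small-molecule microarray slides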
[2] = yeast growth modulation, basal conditions, primary screen, YJM789 clinical isolate, OD600, 24 h (AID 1089);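 further: growth of clinical yeast isolate S. cerevisiae YJM 789 seeded 1000 cells per well; test concentration not given here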; details: S. cerevisiae YJM789 growth, higher = more signal, called active from +8 up or from −8 down
[3] = fission yeast growth modulation, primary screen, strain 972, OD600, 24 h, no modulator (AID 1090);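 further: basal condition with compound alone and no growth modifier present; test concentration not given here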; details: S. pombe 972 growth, higher = more signal, called active from +8 up or from −8 down
[4] = S. cerevisiae growth modulation with rapamycin, primary screen, strain BY4716, OD600, 96 h (AID 1091); details: higher = more signal, called active from +8 up or from −8 down; further: test concentration not given here
[5] = target: Torsin-1A-interacting protein 2 (Homo sapiens) (UniProt Q8NFQ8); assay: LULL1 binders on small-molecule microarray, primary screen, cell lysate, human LULL1 lysate, 635/667 nm fluorescence (AID 1092); details: hLULL1 lysate binding, 635 nm fluorescence, higher = more signal;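 further: probe is lysate of COS7 cells overexpressing human LULL1; score merges per-feature 667 nm fluorescence with signal-to-noise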
Sequence of Torsin-1A-interacting protein 2 (Homo sapiens) (Q8NFQ8 whole entry, looked up): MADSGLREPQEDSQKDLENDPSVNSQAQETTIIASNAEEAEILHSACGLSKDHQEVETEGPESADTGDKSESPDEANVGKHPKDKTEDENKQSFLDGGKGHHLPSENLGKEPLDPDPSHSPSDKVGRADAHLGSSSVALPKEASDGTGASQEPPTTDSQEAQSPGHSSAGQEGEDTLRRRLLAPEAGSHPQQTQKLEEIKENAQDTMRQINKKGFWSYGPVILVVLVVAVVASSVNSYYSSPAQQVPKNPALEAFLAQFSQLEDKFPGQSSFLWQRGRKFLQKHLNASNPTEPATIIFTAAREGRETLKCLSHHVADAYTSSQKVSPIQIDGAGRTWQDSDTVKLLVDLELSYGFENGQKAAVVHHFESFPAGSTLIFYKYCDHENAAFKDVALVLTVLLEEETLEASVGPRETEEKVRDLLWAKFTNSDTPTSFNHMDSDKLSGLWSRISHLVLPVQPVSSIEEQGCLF

[6] = E. coli growth modulation, two-sided OD650, primary screen, E. coli filamentation project, strain DRC41, 24 h (AID 1093); details: OD650, 24 h, higher = more signal, called active from +8 up or from −8 down;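 further: MC1000 strain lacking acrAB efflux and sulA so SOS filamentation is blocked; test concentration not given here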
[7] = small-molecule microarray binders of probe aLefty2, primary screen, biochemical, biotinylated probe, 635/667 nm fluorescence (AID 1094); details: higher = more signal;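 further: score merges spot fluorescence near 667 nm with spot signal-to-noise ratio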
[8] = system: Noggin (protein binding on small-molecule microarray); assay: Noggin binders on small-molecule microarray, primary screen, biochemical, 635/667 nm fluorescence (AID 1095); details: 635 nm fluorescence, higher = more signal;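 further: score merges 667 nm feature fluorescence with signal to noise over triplicate slides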
[9] = target: Neurogenic locus notch homolog protein 3 (Homo sapiens) (UniProt Q9UM47); assay: NOTCH3 binders on small-molecule microarray, primary screen, biochemical, 635/667 nm fluorescence (AID 1096); details: NOTCH3 binding, 635 nm fluorescence, higher = more signal
Sequence of Neurogenic locus notch homolog protein 3 (Homo sapiens) (Q9UM47 whole entry, looked up): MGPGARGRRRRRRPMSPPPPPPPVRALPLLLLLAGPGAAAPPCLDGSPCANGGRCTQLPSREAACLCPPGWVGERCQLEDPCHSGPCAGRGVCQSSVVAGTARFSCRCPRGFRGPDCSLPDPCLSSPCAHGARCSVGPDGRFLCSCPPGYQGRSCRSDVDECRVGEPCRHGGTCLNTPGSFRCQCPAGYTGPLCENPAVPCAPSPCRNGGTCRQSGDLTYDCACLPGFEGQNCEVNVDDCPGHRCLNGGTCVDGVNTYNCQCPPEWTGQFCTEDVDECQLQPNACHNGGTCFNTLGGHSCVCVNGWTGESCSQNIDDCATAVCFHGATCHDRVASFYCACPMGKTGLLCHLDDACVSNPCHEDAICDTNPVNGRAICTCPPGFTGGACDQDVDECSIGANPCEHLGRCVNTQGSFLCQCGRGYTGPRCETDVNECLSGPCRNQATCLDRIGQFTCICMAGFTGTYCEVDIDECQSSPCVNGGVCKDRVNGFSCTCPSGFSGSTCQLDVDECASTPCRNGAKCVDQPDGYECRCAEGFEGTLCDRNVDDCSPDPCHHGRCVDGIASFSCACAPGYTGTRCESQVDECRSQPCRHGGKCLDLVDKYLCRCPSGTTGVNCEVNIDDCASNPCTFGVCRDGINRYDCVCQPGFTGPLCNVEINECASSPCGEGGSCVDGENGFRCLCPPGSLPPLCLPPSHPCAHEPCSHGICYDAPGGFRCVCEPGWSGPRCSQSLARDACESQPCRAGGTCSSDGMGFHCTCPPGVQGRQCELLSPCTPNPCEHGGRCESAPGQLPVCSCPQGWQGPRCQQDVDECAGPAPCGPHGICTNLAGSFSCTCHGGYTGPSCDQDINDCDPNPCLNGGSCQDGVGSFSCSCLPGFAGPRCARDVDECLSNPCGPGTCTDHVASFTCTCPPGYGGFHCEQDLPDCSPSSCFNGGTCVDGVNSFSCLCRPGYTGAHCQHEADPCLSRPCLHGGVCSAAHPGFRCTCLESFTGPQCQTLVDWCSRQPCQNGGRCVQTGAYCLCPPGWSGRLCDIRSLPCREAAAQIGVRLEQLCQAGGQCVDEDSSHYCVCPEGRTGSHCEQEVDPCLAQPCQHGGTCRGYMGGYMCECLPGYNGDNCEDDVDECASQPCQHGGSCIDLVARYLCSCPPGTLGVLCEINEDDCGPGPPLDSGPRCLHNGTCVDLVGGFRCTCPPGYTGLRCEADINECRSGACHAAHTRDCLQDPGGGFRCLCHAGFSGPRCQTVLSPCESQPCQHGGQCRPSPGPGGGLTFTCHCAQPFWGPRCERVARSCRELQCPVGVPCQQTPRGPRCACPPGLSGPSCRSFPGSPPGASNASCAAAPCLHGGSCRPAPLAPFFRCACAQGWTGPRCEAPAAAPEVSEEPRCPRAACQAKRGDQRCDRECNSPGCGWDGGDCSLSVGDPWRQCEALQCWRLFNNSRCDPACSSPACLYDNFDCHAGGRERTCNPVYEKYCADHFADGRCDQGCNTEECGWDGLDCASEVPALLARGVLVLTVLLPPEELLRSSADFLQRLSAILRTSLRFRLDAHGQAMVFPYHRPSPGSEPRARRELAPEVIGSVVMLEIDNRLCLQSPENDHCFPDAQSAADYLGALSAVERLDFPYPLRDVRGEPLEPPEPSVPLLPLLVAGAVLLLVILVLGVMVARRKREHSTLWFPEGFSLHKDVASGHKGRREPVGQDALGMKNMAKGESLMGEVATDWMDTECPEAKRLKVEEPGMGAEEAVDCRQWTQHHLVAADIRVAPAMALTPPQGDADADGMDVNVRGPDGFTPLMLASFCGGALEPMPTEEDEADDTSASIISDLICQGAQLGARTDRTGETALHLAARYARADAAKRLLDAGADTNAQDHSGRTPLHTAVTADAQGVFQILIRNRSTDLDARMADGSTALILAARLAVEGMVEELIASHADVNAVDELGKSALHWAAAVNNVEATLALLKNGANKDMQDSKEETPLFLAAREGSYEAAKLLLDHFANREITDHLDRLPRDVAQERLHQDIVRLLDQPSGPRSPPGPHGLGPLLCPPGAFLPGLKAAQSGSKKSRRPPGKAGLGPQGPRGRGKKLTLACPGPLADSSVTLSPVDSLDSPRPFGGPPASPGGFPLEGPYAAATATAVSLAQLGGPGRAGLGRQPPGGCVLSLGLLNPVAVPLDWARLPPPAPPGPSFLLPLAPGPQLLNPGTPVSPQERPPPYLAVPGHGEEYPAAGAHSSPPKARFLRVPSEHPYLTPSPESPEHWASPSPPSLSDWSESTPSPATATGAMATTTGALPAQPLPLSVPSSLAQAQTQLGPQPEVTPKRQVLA

[10] = small-molecule microarray binders of probe aEGFR, primary screen, biochemical, biotinylated probe, 635/667 nm fluorescence (AID 1097); details: higher = more signal;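 further: probe is a biotinylated anti-EGFR antibody binding compounds printed on slides; score combines fluorescence near 667 nm and signal to noise of each spot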
[11] = system: Plasmodium falciparum Sir2 (PF13_0152, Sir2A); assay: pfSir2 binders on small-molecule microarrays, primary screen, biochemical, small-molecule microarray, 635 nm fluorescence (AID 1098); details: small-molecule microarray binding, fluorescence 635 nm; higher = more signal;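 further: score merges spot fluorescence intensity with its signal-to-noise ratio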
[12] = small-molecule microarray binders of probe aDKK1, primary screen, biochemical, biotinylated probe, 635/667 nm fluorescence (AID 1099); details: higher = more signal;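 further: score merges 667nm spot fluorescence with signal to noise across triplicate slides; reference of the scale not given here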
[13] = small-molecule microarray binders of probe aCHRDL2, primary screen, biochemical, biotinylated probe, 635/667 nm fluorescence (AID 1100); details: higher = more signal
[14] = splicing luciferase reporter signal modulators, primary screen, spliceosome inhibition project, cell-based, HEK293, splice +/- reporter (AID 1101); details: luminescence, 24 h, higher = more signal, called active from +8 up or from −8 down;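 further: HEK293 cells carrying a splicing-competent luciferase reporter gene; test concentration not given here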
[15] = target: Fibroblast growth factor 10 (Homo sapiens) (UniProt O15520); assay: FGF10 binders on small-molecule microarrays, primary screen, biochemical, small-molecule microarray, 635 nm fluorescence (AID 1102); details: FGF10 binding, fluorescence 635 nm, higher = more signal
Sequence of Fibroblast growth factor 10 (Homo sapiens) (O15520 whole entry, looked up): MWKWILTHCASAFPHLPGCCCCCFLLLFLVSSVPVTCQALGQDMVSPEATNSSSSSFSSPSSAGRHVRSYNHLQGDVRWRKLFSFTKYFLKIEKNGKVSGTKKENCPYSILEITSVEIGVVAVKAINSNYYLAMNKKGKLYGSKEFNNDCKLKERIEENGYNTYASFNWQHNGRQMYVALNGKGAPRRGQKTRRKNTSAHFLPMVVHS

[16] = system: glycogen synthase kinase-3 (GSK3A per assay name; protocol says GSK3B); assay: GSK3 binders on small-molecule microarrays, primary screen, biochemical, small-molecule microarray, 635 nm fluorescence, GSK3A (AID 1103); details: small-molecule microarray binding, fluorescence 635 nm; higher = more signal; further: the record names both GSK3A and GSK3B
[17] = target: Epidermal growth factor receptor (Homo sapiens) (UniProt P00533); assay: EGFR binders on small-molecule microarrays, primary screen, biochemical, small-molecule microarray, 635 nm fluorescence (AID 1104); details: EGFR binding, higher = more signal;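 further: score merges 667 nm emission intensity with spot signal to noise over triplicate slides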
Sequence of Epidermal growth factor receptor (Homo sapiens) (P00533 whole entry, looked up): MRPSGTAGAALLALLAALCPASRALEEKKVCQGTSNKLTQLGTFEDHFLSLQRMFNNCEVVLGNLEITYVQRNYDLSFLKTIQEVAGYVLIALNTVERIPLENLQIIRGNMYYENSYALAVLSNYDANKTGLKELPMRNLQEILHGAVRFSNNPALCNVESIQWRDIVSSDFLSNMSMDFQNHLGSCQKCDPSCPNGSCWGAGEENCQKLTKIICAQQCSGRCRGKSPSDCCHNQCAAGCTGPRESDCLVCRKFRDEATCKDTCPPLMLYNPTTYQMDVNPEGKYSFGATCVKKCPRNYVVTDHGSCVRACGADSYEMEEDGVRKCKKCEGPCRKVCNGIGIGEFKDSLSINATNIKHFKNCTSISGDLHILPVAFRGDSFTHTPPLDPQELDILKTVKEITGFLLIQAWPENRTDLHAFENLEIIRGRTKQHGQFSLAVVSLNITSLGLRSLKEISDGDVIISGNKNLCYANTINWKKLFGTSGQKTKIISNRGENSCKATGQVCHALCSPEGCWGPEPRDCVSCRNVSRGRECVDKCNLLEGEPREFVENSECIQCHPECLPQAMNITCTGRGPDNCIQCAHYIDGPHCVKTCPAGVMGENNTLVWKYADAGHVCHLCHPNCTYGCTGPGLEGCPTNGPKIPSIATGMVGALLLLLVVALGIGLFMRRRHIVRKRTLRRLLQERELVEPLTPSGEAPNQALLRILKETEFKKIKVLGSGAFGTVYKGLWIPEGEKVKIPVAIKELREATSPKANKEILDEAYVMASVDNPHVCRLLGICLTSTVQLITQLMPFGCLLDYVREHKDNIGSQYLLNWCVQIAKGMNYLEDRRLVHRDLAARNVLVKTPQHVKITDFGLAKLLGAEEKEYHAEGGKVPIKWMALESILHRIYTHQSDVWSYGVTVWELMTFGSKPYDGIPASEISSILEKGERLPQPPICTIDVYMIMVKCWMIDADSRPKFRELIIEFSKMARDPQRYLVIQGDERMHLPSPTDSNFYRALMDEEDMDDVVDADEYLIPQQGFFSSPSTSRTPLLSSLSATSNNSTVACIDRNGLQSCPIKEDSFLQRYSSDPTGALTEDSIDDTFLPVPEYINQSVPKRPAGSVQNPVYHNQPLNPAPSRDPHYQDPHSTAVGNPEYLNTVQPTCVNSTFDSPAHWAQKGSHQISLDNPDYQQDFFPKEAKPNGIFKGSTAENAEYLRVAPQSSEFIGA

[18] = target: Follistatin-related protein 3 (Homo sapiens) (UniProt O95633); assay: FSTL3 binders on small-molecule microarrays, primary screen, biochemical, small-molecule microarray, 635 nm fluorescence (AID 1105); details: FSTL3 binding, higher = more signal;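 further: score merges emission near 667 nm and signal to noise per printed spot across three slides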
Sequence of Follistatin-related protein 3 (Homo sapiens) (O95633 whole entry, looked up): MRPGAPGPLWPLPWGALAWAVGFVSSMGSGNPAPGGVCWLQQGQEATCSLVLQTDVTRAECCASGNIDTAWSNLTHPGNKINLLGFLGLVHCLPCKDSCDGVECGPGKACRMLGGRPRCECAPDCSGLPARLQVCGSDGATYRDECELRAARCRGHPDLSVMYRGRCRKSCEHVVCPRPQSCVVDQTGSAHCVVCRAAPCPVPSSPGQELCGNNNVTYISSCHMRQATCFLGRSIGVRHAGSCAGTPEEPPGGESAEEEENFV

[19] = target: Dickkopf-related protein 1 (Homo sapiens) (UniProt O94907); assay: DKK1 binders on small-molecule microarrays, primary screen, biochemical, small-molecule microarray, 635 nm fluorescence scan (AID 1106); details: DKK1 binding, higher = more signal;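 further: score merges emission near 667 nm with signal to noise over three replicate slides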
Sequence of Dickkopf-related protein 1 (Homo sapiens) (O94907 whole entry, looked up): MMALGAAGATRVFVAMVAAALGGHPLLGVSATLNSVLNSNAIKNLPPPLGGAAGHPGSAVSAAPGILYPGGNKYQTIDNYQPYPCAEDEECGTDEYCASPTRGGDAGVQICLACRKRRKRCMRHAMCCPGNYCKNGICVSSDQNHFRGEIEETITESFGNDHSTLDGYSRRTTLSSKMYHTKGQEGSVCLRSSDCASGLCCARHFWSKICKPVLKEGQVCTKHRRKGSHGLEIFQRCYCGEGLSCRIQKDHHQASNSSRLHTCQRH

[20] = system: Inhibin beta A chain (activin A); assay: INHBA (activin A) binders on microarrays, primary screen, biochemical, small-molecule microarray, 635 nm fluorescence scan (AID 1107); details: small-molecule microarray binding, higher = more signal;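 further: mouse activin A protein probed at 4.33 µg/mL on printed slides; score merges bound-protein fluorescence near 667 nm with spot signal-to-noise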

Structure (SMILES) | composite z-score [1] | z-score [2] | z-score [3] | z-score [4] | composite z-score [5] | z-score [6] | composite z-score [7] | composite z-score [8] | composite z-score [9] | composite z-score [10] | composite z-score [11] | composite z-score [12] | composite z-score [13] | z-score [14] | composite z-score [15] | composite z-score [16] | composite z-score [17] | composite z-score [18] | composite z-score [19] | composite z-score [20]
C=C(C)C1CCC(C(O)C2C=CC3C(=O)N(C)C(=O)C3N2N2CCCCC2)CC1 (stereo not given) | 1.53 | 1.26 (inactive) | 0.642 (inactive) | 2.25 (inactive) | 3.04 | -0.867 (inactive) | 0.398 | 0.758 | 1.04 | 0.368 | 0.925 | 0.145 | 0.67 | 0.929 (inactive) | 0.853 | 1.3 | 1.16 | 1.35 | 0.986 | 1.42
CCOC(=O)[C@H]1[C@@H]2C(=O)N3CCC[C@H]3[C@H](O[Si](C(C)C)(C(C)C)C(C)C)[C@H]2C=C2CCN(S(=O)(=O)c3ccc(C)cc3)C[C@H]21 | 1.55 | -0.212 (inactive) | -0.772 (inactive) | 1.04 (inactive) | 2.38 | -0.717 (inactive) | -0.0795 | 0.55 | 1.09 | -0.0978 | 0.779 | -0.341 | -0.535 | -1.73 (inactive) | 1 | 0.938 | 0.586 | 0.766 | 0.593 | 0.141
O=C1O[C@H](c2ccccc2)[C@H](c2ccccc2)N2[C@H]1[C@@H](C(=O)N1CCN(c3ncccn3)CC1)[C@]1(C(=O)Nc3ccc(C#CC4(O)CCCCCC4)cc31)[C@H]2c1ccc(OCCO)cc1 | 1.53 | 2.89 (inactive) | 1.42 (inactive) | 5.4 (inactive) | 3.79 | -0.409 (inactive) | 1.19 | 1.68 | 1.08 | 0.471 | 1.82 | 0.695 | 0.731 | -0.604 (inactive) | 1.45 | 1.33 | 1.38 | 1.21 | 1.42 | 0.86
C=CCC(OC(C)=O)[C@@H]1[C@@H](N(Cc2cc3ccccc3o2)C(=O)c2ccc(-c3ccccc3)cc2)c2cc(OCCCO)ccc2N1C(=O)c1ccc2ccccc2c1 (stereo not given in full) | 0.0279 | 0.271 (inactive) | 0.314 (inactive) | 1.03 (inactive) | 1.1 | -0.704 (inactive) | -0.0485 | 0.228 | 0.391 | -0.0981 | 0.187 | -0.106 | 0.285 | 0.416 (inactive) | 0.132 | 0.289 | -0.0546 | 0.674 | 0.227 | 1.02
COCCCNC(=O)[C@]1(CCS(=O)(=O)c2ccccc2)N=C(c2ccc(OCCCO)cc2)O[C@@H]1c1ccccc1CN=[N+]=[N-] | 1.55 | 1.52 (inactive) | 0.971 (inactive) | 2.59 (inactive) | 3.47 | 0.773 (inactive) | 0.417 | 0.896 | 1.02 | 0.455 | 1.51 | 1.41 | 1.26 | -0.325 (inactive) | 1.54 | 1.32 | 0.233 | 1.2 | -0.0602 | 0.746
COC(=O)[C@@]1(Cc2ccc(OC)cc2)[C@H]2c3cc(C(=O)N4CCCC4)n(Cc4c(-c5ccccc5)noc4C)c3C[C@H]2CN1C(=O)c1ccccc1 | 0.525 | 0.729 (inactive) | 1.32 (inactive) | 1.77 (inactive) | 3.31 | 0.19 (inactive) | 0.422 | 0.658 | 1.04 | 0.374 | 0.743 | 1.08 | 1.12 | -3.14 (inactive) | 1.4 | 0.495 | 0.713 | 1.2 | -0.414 | 0.641
O=C1O[C@@H](c2ccccc2)[C@@H](c2ccccc2)N2[C@@H](c3ccc(O)cc3)[C@]3(C(=O)Nc4ccc(C#CC5=CCCCC5)cc43)[C@@H](C(=O)NC[C@H](O)c3ccccc3)[C@H]12 | 1.54 | 1.31 (inactive) | 0.18 (inactive) | 2.89 (inactive) | 2.55 | 1.24 (inactive) | -0.0916 | 1.22 | 1.07 | 0.12 | 1.12 | 0.603 | 0.757 | -1.41 (inactive) | 1.41 | 1.28 | 0.829 | 1.42 | 1.49 | 1.02
CC(=O)NCCCC[C@@H]1NC(=O)[C@@H]2C[C@H](C(=O)NCCCC[N+](C)(C)C)[C@H](c3ccc(O)cc3)N2C1=O | 1.54 | 0.305 (inactive) | -0.266 (inactive) | -1.29 (inactive) | 1.46 | 0.0855 (inactive) | -0.0774 | 1.36 | 1.09 | -0.0131 | 1.46 | -0.151 | -0.295 | -1.47 (inactive) | 1.33 | 0.301 | 0.753 | 1.47 | 1.76 | -0.261
CN(C)C(=O)[C@]1(CCS(=O)(=O)c2ccccc2)N=C(c2ccc(OCCCO)cc2)O[C@@H]1c1ccccc1N=[N+]=[N-] | 1.53 | 0.154 (inactive) | -0.327 (inactive) | 1.69 (inactive) | 3.78 | 0.0837 (inactive) | 0.429 | 1.42 | 1.05 | 0.204 | 1.78 | 0.774 | 0.923 | -2.08 (inactive) | 1.42 | 0.581 | 0.564 | 1.45 | 0.553 | 1.33
